# Reference: the supplement of paper PMC8253809
# “And” between values parts separate entries of the source, which are not always exact repeats. Equal entries are not always repeated.
# Key:
# Assay in all cases: growth inhibition (% activity, log2 RLU normalised to DMSO / staurosporine); higher = more growth inhibition
# Conditions in all cases: 33 µM
# DIPGX29 = test system: DIPGX29 (H3.3 K27M diffuse intrinsic pontine glioma line)
# Outline: (§1)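 The growth-inhibition value comes from CellTiter-Glo luminescence, log2-transformed, normalised per plate to % activity between solvent and positive control wells, and taken as the median over replicates. Treatment of pHGG cell lines and H9-derived neural stem cells with approved drugs was at a single final concentration of about 33 μM, in triplicate, for 7 days at 37 °C, 5% CO2.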
# DIPGX37 = test system: DIPGX37 (H3.3 K27M diffuse intrinsic pontine glioma line)
# Outline: as §1
# DIPGX7 = test system: DIPGX7 (H3.3 K27M diffuse intrinsic pontine glioma line)
# Outline: as §1
# DIPGX9 = test system: DIPGX9 (diffuse intrinsic pontine glioma line)
# Outline: as §1
# HGGX39 = test system: HGGX39 (paediatric high-grade glioma line)
# Outline: as §1
# HGGX6 = test system: HGGX6 (H3.3 G34R paediatric high-grade glioma line)
# Outline: as §1
# HNSC = test system: HNSC
# Outline: as §1
# SUDIPGIV = test system: SUDIPGIV (diffuse intrinsic pontine glioma line)
# Outline: as §1
# SUDIPGVI = test system: SUDIPGVI (diffuse intrinsic pontine glioma line)
# Outline: as §1
# SUDIPGXIII = test system: SUDIPGXIII (diffuse intrinsic pontine glioma line)
# Outline: as §1
SMILES,growth inhibition (DIPGX29),growth inhibition (DIPGX37),growth inhibition (DIPGX7),growth inhibition (DIPGX9),growth inhibition (HGGX39),growth inhibition (HGGX6),growth inhibition (HNSC),growth inhibition (SUDIPGIV),growth inhibition (SUDIPGVI),growth inhibition (SUDIPGXIII)
C#Cc1cccc(Nc2ncnc3cc(OCCOC)c(OCCO)cc23)c1,6.22%,3.87%,4.89%,4.84%,9.77%,9.46%,31.8%,-3.74%,2.81%,0.549%
O=c1cc[nH]c(=S)[nH]1,1.29%,1.68%,2.17%,2.37%,0.218%,-1.78%,36.9%,1.67%,-6.46%,0.601%
O=C(O)c1cc(/N=N/c2ccc(O)c(C(=O)O)c2)ccc1O,-0.786%,0.929%,0.432%,0.755%,1.33%,0.125%,11.3%,-0.724%,-2.65%,0.343%
Nc1cccc2c1CN(C1CCC(=O)NC1=O)C2=O (stereo not given),0.182%,0.237%,4.3%,2.15%,4.65%,4.94%,4.5%,1.6%,2.41%,-0.527%
Cc1nccn1CC1CCc2c(c3ccccc3n2C)C1=O (stereo not given),2.17% and 0.0485%,1.96% and -0.656%,5.12% and 2.92%,1.4% and -0.3%,4.82% and 1.34%,1.68% and -1.02%,3.47% and -2.09%,-0.0678% and -2.33%,2.21% and -0.977%,-0.102% and 0.0786%
O=C(O)c1cc(=O)c2c(OCC(O)COc3cccc4oc(C(=O)O)cc(=O)c34)cccc2o1,-1.5%,1.34%,-1.58%,0.155%,-0.164%,1.99%,-1.63%,-0.417%,-0.328%,1.77%
CCC1=C(C)CN(C(=O)NCCc2ccc(S(=O)(=O)NC(=O)N[C@H]3CC[C@H](C)CC3)cc2)C1=O,1.44%,2.15%,-0.131%,1.61%,-0.27%,0.0487%,4.42%,-0.00514%,1.62%,0.817%
Cc1ncc(C[n+]2csc(CCO)c2C)c(N)n1,0.631%,-0.256%,-1.44%,0.746%,1.92%,1.62%,-1.01%,-0.371%,0.498%,0.53%
Nc1nc(Cl)nc2c1ncn2[C@H]1C[C@H](O)[C@@H](CO)O1,18.6%,8.52%,14.4%,39.6%,16.4%,14.2%,55.2%,41.7%,5.86%,17%
CN(C)CCN(Cc1cccs1)c1ccccn1,1.96%,3.64%,1.81%,0.429%,5.09%,1.78%,2.78%,0.871%,3.63%,0.391%
CC(=O)NS(=O)(=O)c1ccc(NC(=O)c2ccccc2C(=O)O)cc1,-1.87%,-0.137%,-3.14%,-1.16%,-2.19%,-0.75%,-2.78%,-2.4%,-1.59%,-0.151%
COC(=O)N/N=C/c1c[n+]([O-])c2ccccc2[n+]1[O-],2.48%,4.18%,1.83%,0.689%,2.31%,0.191%,4.92%,3%,5.18%,-3.09%
CC(C)(C)c1cc(C(C)(C)C)c(NC(=O)c2c[nH]c3ccccc3c2=O)cc1O,7.53%,4.87%,25.1%,8.47%,22.4%,15.2%,11.9%,9.36%,2.56%,2.28%
CC(c1cc2ccccc2s1)N(O)C(N)=O (stereo not given),0.492%,-0.829%,0.715%,-0.313%,-0.313%,-1.42%,-0.145%,-2.98%,-1.81%,0.685%
Nc1ccc(S(=O)(=O)Nc2ncccn2)cc1,0.254%,1.69%,0.776%,-0.452%,0.395%,0.228%,1.26%,-0.517%,1.02%,-2.51%
CNC(=C[N+](=O)[O-])NCCSCc1ccc(CN(C)C)o1,2.69%,2.65%,5.27%,2.2%,4.25%,0.922%,9.82%,1.43%,1.91%,-0.737%
CN1c2cc(O)c(N=NC(N)=O)cc2CC1S(=O)(=O)O (stereo not given),-0.566%,-0.439%,-0.368%,-0.808%,-0.659%,0.668%,-5.18%,-0.34%,0.422%,-12.4%
COc1cc2c(cc1O)CC[C@@H]1[C@@H]2CC[C@]2(C)[C@@H](O)CC[C@@H]12,9.48%,1.66%,9.77%,16.5%,13.2%,11.7%,53.5%,20.7%,-1.23%,1.78%
O=C(O)C[C@H](O)C[C@H](O)/C=C/c1c(C2CC2)nc2ccccc2c1-c1ccc(F)cc1,16.1%,-2.02%,38.6%,7.33%,48.3%,30.8%,56.2%,39.9%,33.5%,32.8%
COc1ccccc1N1CCN(CC(O)COc2cccc3ccccc23)CC1 (stereo not given),0.825%,1.5%,3.11%,4.27%,2.32%,1.78%,0.281%,-1.37%,0.873%,-16%
C[C@@H]1CC(=O)NN=C1c1ccc(NN=C(C#N)C#N)cc1,1.15%,-0.996%,1.39%,4.28%,4.26%,2.45%,5.57%,5.05%,1.51%,0.449%

SMILES,growth inhibition (DIPGX29),growth inhibition (DIPGX37),growth inhibition (DIPGX7),growth inhibition (DIPGX9),growth inhibition (HGGX39),growth inhibition (HGGX6),growth inhibition (HNSC),growth inhibition (SUDIPGIV),growth inhibition (SUDIPGVI),growth inhibition (SUDIPGXIII)
C[C@@H](O)[C@H]1C(=O)N2C(C(=O)[O-])=C(SC3Cn4cnc[n+]4C3)[C@H](C)[C@H]12 (stereo not given in full),-0.594%,-1.93%,-0.736%,0.334%,0.724%,2.31%,-1.63%,-0.792%,0.279%,1.62%
NC(=O)c1ncn([C@@H]2O[C@H](CO)[C@@H](O)[C@H]2O)n1,-0.559%,0.551%,0.987%,0.303%,1.53%,0.756%,-0.0938%,-0.992%,2.19%,0.78%
CCc1nc(N)nc(N)c1-c1ccc(Cl)cc1,16.1%,2.67%,1.94%,4.42%,7.42%,2.78%,6.9%,12.6%,7.22%,4.01%
CC(=O)CCCCn1c(=O)c2c(ncn2C)n(C)c1=O,0.465%,1.18%,0.88%,0.578%,2.34%,2%,1.61%,-0.648%,2.85%,0.487%
CC(=O)O[C@]1(C(C)=O)CC[C@H]2[C@@H]3C=C(C)C4=CC(=O)CC[C@]4(C)[C@H]3CC[C@@]21C,0.869%,1.56%,2.71%,1.56%,-0.284%,-3.03%,-2.32%,-1.52%,-0.924%,1.41%
Cn1c(=O)c2c(ncn2CC2OCCO2)n(C)c1=O,0.735%,3.27%,0.989%,0.338%,4.64%,-0.428%,12.2%,2.59%,1.02%,0.38%
Clc1ccc(C(Cn2ccnc2)OCc2csc3c(Cl)cccc23)c(Cl)c1 (stereo not given),2.06%,3.55%,1.45%,1.99%,8.8%,6.02%,10.7%,13.8%,1.94%,5.27%
COc1cc2nccc(Oc3ccc(NC(=O)C4(C(=O)Nc5ccc(F)cc5)CC4)cc3)c2cc1OC,2.36%,6.14%,9.24%,6.67%,4.78%,17.7%,42%,0.288%,5.98%,2%
COc1ccc(CC(C)NCC(O)c2ccc(O)c(NC=O)c2)cc1 (stereo not given),-0.234%,-0.809%,0.814%,0.302%,3.66%,0.0101%,6.49%,0.93%,1.33%,-1.79%
O=C(O)c1ccc(-n2nc(-c3ccccc3O)nc2-c2ccccc2O)cc1,-3.59%,-2.58%,0.0493%,-2.68%,-2%,-3.44%,1.36%,-5.33%,-6.58%,0.207%
O=C1CC[C@@H](C(=O)N2CSC[C@H]2C(=O)O)N1,2.29%,1.19%,1.62%,1.89%,3.63%,2.97%,2.12%,1.86%,2.32%,-0.296%
Cc1cc2nc3c(=O)[nH]c(=O)nc-3n(C[C@H](O)[C@H](O)[C@H](O)CO)c2cc1C,-1.75%,2.89%,0.461%,-0.233%,2.78%,-1.29%,6.98%,4.43%,2.29%,1.1%
CCCC(CCC)C(=O)O,-0.377% and 2.62%,2.62% and 1.47%,0.168% and 0.662%,-1.7% and -0.864%,1.15% and -1.14%,-4.05% and -2.44%,2.37% and 0.244%,1.52% and 0.0625%,0.818% and -1.61%,0.746% and 0.431%
CCCCCCCCCCC[C@@H](C[C@@H]1OC(=O)[C@H]1CCCCCC)OC(=O)[C@H](CC(C)C)NC=O,-2.1%,-1.45%,-1.06%,-1.8%,-0.97%,0.864%,-6.06%,-1.86%,-3.34%,0.12%
CN1CCN(c2c(F)cc3c(=O)c(C(=O)O)cn4c3c2OCN4C)CC1,0.647%,0.371%,3.3%,2.03%,2.92%,3.21%,2.71%,1.21%,4.19%,-0.0388%
Cc1ccnc(NS(=O)(=O)c2ccc(N)cc2)n1,0.307%,1.2%,-0.936%,0.0876%,1.13%,-0.277%,-0.552%,0.606%,0.117%,1.12%
CNC1CCCN(c2c(F)cc3c(=O)c(C(=O)O)cn(C4CC4)c3c2OC)C1 (stereo not given),-0.899%,0.515%,-0.411%,1.06%,0.742%,1.27%,-1.65%,-0.11%,-0.677%,0.279%
CCOC(=O)C1=C[C@@H](OC(CC)CC)[C@H](NC(C)=O)[C@@H](N)C1,-0.948%,0.933%,-0.6%,-0.724%,-0.188%,0.263%,0.516%,1.15%,0.0268%,-0.397%
CC(C)(C)C(=O)OCOP(=O)(COCCn1cnc2c(N)ncnc21)OCOC(=O)C(C)(C)C,7.13%,8.8%,8.24%,19.5%,11.8%,7.96%,47.8%,13.4%,2.68%,3.59%
NC(Cc1cc(I)c(Oc2cc(I)c(O)c(I)c2)c(I)c1)C(=O)O (stereo not given),0.479%,2.96%,-0.171%,1.28%,2.01%,-2.56%,27.8%,10.6%,7.79%,4.24%
